Experimental data reported in the supplement of paper PMC6555819.

Experiments:
Assay in all cases: PBM binding z-score (relative to random genomic background probes); higher = stronger binding; sequences stand for … in GC…GCGATTGACAGCGTAGAATGAAGG
[1] = system: PPARg:RXRa DBDmut IVT, anti-RXR (DBD mutation: RXRa K156A/R161A, NR concentration 270 nM, RXRa partner concentration 90 nM)
Procedure, shortened: (§1)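 Custom Agilent 4×180K protein-binding microarrays carried double-stranded probes, each with a 34-nt variable region. These regions held direct-repeat seeds, single-nucleotide variants, half-site ablations and random human genomic background sequences. Ligand-free nuclear receptor dimers were incubated on the arrays for 1 h, antibodies against each partner (one per run) detected binding, and scanned fluorescence was regression-normalized. Binding z-scores take the random background probes as reference.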

[2] = system: PPARg:RXRa IVT, anti-PPARg (NR concentration 270 nM, RXRa partner concentration 90 nM)
Procedure, shortened: as §1

[3] = system: PPARg DBDmut:RXRa IVT, anti-PPARg (DBD mutation: PPARg1 K132A/R137A, NR concentration 270 nM, RXRa partner concentration 90 nM)
Procedure, shortened: as §1

[4] = system: PPARg DBDmut IVT, anti-PPARg (DBD mutation: PPARg1 K132A/R137A, NR concentration 270 nM)
Procedure, shortened: as §1

[5] = system: PPARg homodimer (NR concentration 180 nM)
Procedure, shortened: as §1

[6] = system: PXR:RXRa (NR concentration 270 nM, RXRa partner concentration 90 nM)
Procedure, shortened: as §1

[7] = system: PXR homodimer (NR concentration 270 nM)
Procedure, shortened: as §1

[8] = system: RARa:RXR (NR concentration 270 nM, RXRa partner concentration 90 nM)
Procedure, shortened: as §1

[9] = system: RARa homodimer (NR concentration 270 nM)
Procedure, shortened: as §1

[10] = system: RARb:RXRa (NR concentration 270 nM, RXRa partner concentration 90 nM)
Procedure, shortened: as §1

Sequence | PBM binding z-score [1] | PBM binding z-score [2] | PBM binding z-score [3] | PBM binding z-score [4] | PBM binding z-score [5] | PBM binding z-score [6] | PBM binding z-score [7] | PBM binding z-score [8] | PBM binding z-score [9] | PBM binding z-score [10]
CGTCCAAAGTCAGCAGGTCAGTGAAAGCGACGTG | 0.261 | 0.191 | -0.441 | -1.08 | 0.985 | 0.594 | -0.2 | 0.951 | -0.229 | 2.05
ATCTCTAGGTAAAAGTCCAGTGAATCCCGAGGAT | 2.07 | 1.54 | 0.922 | 0.924 | 0.148 | -0.1 | 0.357 | -0.148 | 0.615 | 0.582
TCTCAGAGGACACGAAAGGTCAGAGCTCGACATC | 1.77 | 1.57 | -0.124 | -0.022 | 3.62 | 4.28 | 0.423 | 4.62 | 1.56 | 4.44
CCTTACGGGTCACTGACAGATTATAGCATTTGGA | 3.42 | 3.85 | 0.84 | 0.266 | 2.31 | 3.04 | 0.241 | 4.3 | 1.11 | 3.93
GCAGACAGGTGAAACGCAGGTTACTCAGGGTGGC | 1.13 | 0.617 | -0.717 | -0.933 | -0.435 | 0.076 | -0.507 | 0.833 | -0.748 | 1.02
AATACAGTGTCATCGTAGGCCAGAGTACGCACAG | 0.125 | 1.2 | 1.33 | -0.183 | -0.106 | 0.441 | -0.156 | 0.969 | 0.337 | 1.21
CCTGCTATGTCAATGGTCAGCTAAAGCAGCTCGC | 0.388 | 0.02 | -1.09 | -1.11 | -0.369 | -0.209 | -0.703 | -0.142 | -0.762 | 0.77
TCATATAGGTAATACAGGTGAAAGACGGCATCTA | 4.17 | 3.37 | 1.39 | 1.69 | 1.42 | 0.845 | 0.764 | 1.34 | 1.85 | 0.786
CAGCCTAGGTCAGGGCCATTATAGGAGGAACGTT | 1.48 | 1.78 | -0.531 | -0.742 | 0.564 | 0.649 | -0.202 | 1.15 | 0.229 | 3.45
CCTACTGGGCCAAGGTCATCGATCAGTCAAAGCA | 4 | 4.6 | -0.807 | -0.598 | 1.98 | 3.71 | 0.25 | 4.34 | 0.517 | 3.65
ATATGTAGGTTCGCTGGGGTCATTCAGACTAGGC | 3.5 | 3.76 | 1.92 | 1.5 | 2.78 | 6.18 | 12.4 | 6.02 | 1.12 | 2.72
CCTTACGGGTCACGAGGATATAGCACGACGAGCG | 3.74 | 4.93 | 1.1 | 0.884 | 2.13 | 3.42 | -0.093 | 4.41 | 1.37 | 4.59
TAGCCTGGGTCATTCAGGGGCCAGTATAGAAAGC | 0.888 | 2.36 | 0.524 | -0.652 | 1.98 | 2.3 | -0.415 | 3.78 | -0.568 | 3.35
ACAGAAAGGTGAGTGAAGGTAACTCAGCTGGACG | 1.69 | 1.91 | 0.587 | -0.401 | 0.248 | 0.345 | -0.335 | 0.81 | 0.239 | 2.47
CCTTACTGGTCACTCCAGGTTATAGCATCGGAGT | 0.949 | 1.07 | 0.287 | 0.23 | 0.774 | 0.989 | 0.586 | 0.883 | 1.05 | 1.53
TTAGCAAGGTGAGCTGAGGTCGTTGATCCAACTC | 0.492 | 1.3 | -0.527 | -1.48 | -0.0688 | 4.92 | 0.566 | 2.28 | -1.15 | 1.59
CCTATTAGTTGACCATAAGGGCAACTGAAGCTCG | 0.175 | 0.85 | 0.663 | 0.553 | 1.38 | 1 | 0.613 | 0.807 | 1.39 | 1.73
ATCTCTAGGTAAAGATCGTTCAGTGAATGCAAAT | 2.03 | 1.66 | 1.31 | 0.707 | 0.555 | -0.16 | 0.0441 | 0.0862 | 0.49 | -0.0299
GCGACTGGGGCATCAGCAGGTTACCAGAACTTAA | 3.48 | 3.19 | -0.703 | -1.1 | 0.612 | -0.0392 | -0.687 | 0.483 | -0.801 | 0.987
